This is a sample that favours compounds with a hit; in the whole collection about 19% have one here.
uPA surface inh: qHTS for Inhibitors of Cell Surface uPA Generation; cell surface uPA generation assay, qHTS; Potency, µM (top dose mostly 38.3 µM), for inactives: at the top dose activity change, negative = inhibition, actives largely listed as inhibitors; 0.31% of 330,000 active; active = well fitted inhibition curve with a large enough effect; inconclusive = small, poorly fitted or top-dose-only effect; inactive = no such curve, though single readings can be large or run the other way; tested in mouse RAW 264.7 cells; note: potency is the fitted concentration of half-maximal effect; nearly all actives have a fitted effect of over 55% in size
HT1080-NT tox: qHTS for induction of synthetic lethality in tumor cells producing 2HG: qHTS for the HT-1080-NT fibrosarcoma cell line. 1.6% of 360,000 active. AID 686970, 2013. Potency, µM (highest dose often 46.1 µM), for inactives: at the highest dose activity, negative = less viability, usual class: cytotoxic. HT-1080-NT fibrosarcoma viability, CellTiter-Glo ATP luminescence, 48 h;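 note: NT is the 2HG producing partner of a matched IDH1 knockdown line; potency is the fitted concentration of half-maximal effect; 0% = DMSO-treated cells and -100% = media-only wells without cells; nearly all actives have a fitted effect of over 55% in size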
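Fibrosarcoma NT cells, 750 per well in 5% FBS RPMI, were exposed to compound for 48 hours. Viability: CellTiter-Glo luminescence.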
TDP1 cell CPT: qHTS for Inhibitors of human tyrosyl-DNA phosphodiesterase 1 (TDP1): qHTS in cells in presence of CPT; chicken DT40 Tdp1-/-;hTDP1 cells + 20 nM CPT, ATP luminescence, 48 h; Potency, µM (series often up to 46.2 µM), without a hit: at the highest dose activity change, negative = growth inhibition, most hits filed as inhibitors; 12% of 420,000 active; AID 686979, 2013; note: potency is the fitted concentration of half-maximal effect; nearly all actives have a fitted effect of over 55% in size
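Cell growth measured by CellTiter-Glo luminescence after a minimum 48 h, 37 C compound exposure with 20 nM CPT in Tdp1-knockout DT40 cells stably expressing hTDP1, seeded 400/well; qHTS titration format.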
IL1B secr inh: qHTS for Inhibitors of Inflammasome Signaling: IL-1-beta AlphaLISA Primary Screen. THP-1 LPS/ATP IL-1B secretion, AlphaLISA, 16 h; hits give low values. activity change, % at 57.5 µM. 4.7% of 360,000 active. AID 743279, 2014; in the data active = activity change below about -50%; inconclusive = mostly about -30% to -49%
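Secreted IL-1B measured by AlphaLISA bead assay after 16 h compound exposure of THP-1 cells; compounds (final up to 57.5 uM) added 1 h before LPS (250 ng/mL) and ATP (1.25 mM) stimulation; lower signal means less secretion.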
HT1080 IDH1KD tx: qHTS for induction of synthetic lethality in tumor cells producing 2HG: qHTS for the HT-1080-IDH1KD cell line; HT-1080 IDH1 knockdown viability, ATP luminescence, 48 h; Potency, µM (series often up to 46.1 µM), inactives show at the highest dose activity, negative = toxicity, most hits filed as cytotoxic; 2% of 360,000 active;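 note: potency is the fitted concentration of half-maximal effect; 0% = DMSO wells and -100% = cell-free medium wells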
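Using the IDH1-knockdown HT-1080 line run in the same batch and compound series as the NT line, viability after 48 h at 37 °C was determined by CellTiter-Glo luminescence and expressed as % activity.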
TDP1 cell noCPT: qHTS for Inhibitors of human tyrosyl-DNA phosphodiesterase 1 (TDP1): qHTS in cells in absence of CPT. DT40 Tdp1-/- hTDP1 cells, no CPT, ATP luminescence, 48 h. Potency, µM (doses to about 46.2 µM), for the others: at the top dose activity change, negative = growth inhibition, hits mostly inhibitors. 15% of 420,000 active. AID 686978, 2013; note: potency is the fitted concentration of half-maximal effect; nearly all actives have a fitted effect of over 55% in size
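Chicken DT40 Tdp1-/- cells complemented with human TDP1, screened without camptothecin (DMSO vehicle only), 400 cells/well. Compounds pin-transferred, cells incubated at 37 °C for at least 48 hr. Growth read as ATP-dependent luminescence (CellTiter-Glo, 30 min at RT).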
The depositor's hits bear a star; [ ] = another dose, or the depositor's remark. Unless noted, calls come from the whole dose curve; as a rule, active = well fitted curve in the direction sought with a large enough effect; inconclusive = small, poorly fitted or top-dose-only effect, or another doubt; inactive = no such curve, though single readings can be large; an effect the other way counts as inactive or inconclusive. Unless noted, % is set by controls: 0 for no effect and ±100 for the full control effect.

For O=C(CC1SC(N2CCCCC2)=NC1=O)Nc1cccc(C(=O)Nc2ncccc2O)c1 (configuration not stated) the results were uPA surface inh 1.0%, HT1080-NT tox -14.5%, TDP1 cell CPT inconclusive, IL1B secr inh 50.9, HT1080 IDH1KD tx -14.7% and TDP1 cell noCPT inconclusive.
Screening COc1ccccc1NC(=O)Cn1c(=O)n(-c2cccc(Cl)c2)c(=O)c2c1c1cc(C)ccc1n2C returned TDP1 cell CPT -7.7% and TDP1 cell noCPT -6.1%.
`O=C1N(Cc2cccc(Cl)c2)C[C@@H]2C[C@@H](c3ccco3)N3CCC[C@@]123` gave uPA surface inh 2.4%, HT1080-NT tox 1.3%, TDP1 cell CPT 20.3%, IL1B secr inh 4.4, HT1080 IDH1KD tx 20.9% and TDP1 cell noCPT -10.9%.
Screening COc1ccccc1CC1S/C(=N/N=C/c2ccco2)NC1=O (configuration not stated) returned uPA surface inh -1.1%, HT1080-NT tox -13.5%, TDP1 cell CPT inconclusive, IL1B secr inh 11.5, HT1080 IDH1KD tx -1.2% and TDP1 cell noCPT 6.51µM*.
NCCCN(Cc1ccccc1)c1ccc(Br)cn1 was read as HT1080-NT tox -26.7%, TDP1 cell CPT 11.2µM*, HT1080 IDH1KD tx -19.4% and TDP1 cell noCPT inconclusive.
Screening CCC(CO)Oc1cc(NCc2ccc(Cl)cc2Cl)c2ncn(C(C)C)c2c1 (configuration not stated) returned uPA surface inh 8.91µM*, HT1080-NT tox inconclusive, TDP1 cell CPT inconclusive, IL1B secr inh 78.4, HT1080 IDH1KD tx inconclusive and TDP1 cell noCPT inconclusive.
`COc1ccc(-c2cc3ccccc3s2)cc1[C@H]1[C@H]2C=CC[C@@H](C)[C@@H]2C(=O)N1Cc1ccccc1` gave uPA surface inh 9.4%, HT1080-NT tox 0.3%, TDP1 cell CPT inconclusive, IL1B secr inh 16.9, HT1080 IDH1KD tx -1.8% and TDP1 cell noCPT 18.4µM*.
For O=C(c1ccc2ncsc2c1)N1CCN(c2ccc(O)cc2)CC1 the results were uPA surface inh -14.1%, HT1080-NT tox 1.9%, TDP1 cell CPT inconclusive, IL1B secr inh 0.7, HT1080 IDH1KD tx 6.0% and TDP1 cell noCPT 20.6µM*.
For CC(C)c1ccc(OCc2cc(=O)n3c(-c4ccccc4)csc3n2)cc1 the results were TDP1 cell CPT inconclusive and TDP1 cell noCPT 25.9µM*.
`O=C(CN1CCN(c2ccccn2)CC1)NC(=O)NC1CCCCC1` gave uPA surface inh -3.1%, HT1080-NT tox 1.8%, TDP1 cell CPT -21.3%, IL1B secr inh 0.0, HT1080 IDH1KD tx -0.4% and TDP1 cell noCPT -19.9%.
Screening Cc1cc(C(=O)N/N=C/c2c3ccccc3cc3ccccc23)n[nH]1 returned uPA surface inh -1.7%, HT1080-NT tox inconclusive, TDP1 cell CPT inconclusive, IL1B secr inh 16.8, HT1080 IDH1KD tx 16.4µM* and TDP1 cell noCPT 9.2µM*.
For CCc1nnc(NC(=O)CSc2nnc(-c3ccccc3NC(=O)c3ccccc3)o2)s1 the results were uPA surface inh -2.9%, HT1080-NT tox 12.6µM*, TDP1 cell CPT -22.5%, IL1B secr inh 31.1, HT1080 IDH1KD tx -24.9%[9.24 µM] and TDP1 cell noCPT -2.6%.
`Cc1ccc(O)c(NC(=O)CSc2ccc(Cl)cc2)c1` gave uPA surface inh -12.9%, HT1080-NT tox -5.3%, TDP1 cell CPT -14.3%, IL1B secr inh inconclusive, HT1080 IDH1KD tx -11.0% and TDP1 cell noCPT -10.1%.
For CNC(=O)N(O)C1N(/N=C/c2cc(Br)ccc2O)C(=S)SC1(C)C (configuration not stated) the results were uPA surface inh 5.9%, HT1080-NT tox -11.7%, TDP1 cell CPT inconclusive, IL1B secr inh 5.3, HT1080 IDH1KD tx -13.4% and TDP1 cell noCPT inconclusive.
For Cn1c(-c2ccccc2)c(C(=O)CCl)c2ccccc21 the results were uPA surface inh -16.6%, HT1080-NT tox 14.6µM*, TDP1 cell CPT 2.59µM*, IL1B secr inh -117.7*, HT1080 IDH1KD tx 10.3µM* and TDP1 cell noCPT 3.26µM*.
Screening CCc1c(C)sc(NC(=O)CN2CCN(C(=O)c3ccco3)CC2)c1C(=O)OC returned uPA surface inh 1.6%, HT1080-NT tox inconclusive, TDP1 cell CPT 18.4µM*, IL1B secr inh -78.7*, HT1080 IDH1KD tx inconclusive and TDP1 cell noCPT inconclusive.
Screening COc1ccccc1N(CC(=O)Nc1ccc(Cc2ccncc2)cc1)S(=O)(=O)c1ccccc1 returned uPA surface inh 2.7%, HT1080-NT tox -9.5%, TDP1 cell CPT 23.1µM*, IL1B secr inh -24.4, HT1080 IDH1KD tx -19.1% and TDP1 cell noCPT inconclusive.
Screening CCNc1nc(N)nc(-c2cc(Cl)ccc2O)n1 returned uPA surface inh -10.7%, HT1080-NT tox 16.4µM*, TDP1 cell CPT inconclusive, IL1B secr inh -85.5*, HT1080 IDH1KD tx 23.1µM* and TDP1 cell noCPT 20.6µM*.
Screening CCCN(CCC)C(=O)C1CCN(c2cc(C)nc3c(-c4ccc(OC)c(OC)c4)c(C)nn23)CC1 returned uPA surface inh -11.6%, HT1080-NT tox -2.9%, TDP1 cell CPT 18.4µM*, IL1B secr inh -14.9, HT1080 IDH1KD tx 1.0% and TDP1 cell noCPT 16.4µM*.
COc1ccc(NC(=O)Cc2csc(COc3cccc(C)c3)n2)cc1OC was read as TDP1 cell CPT 18.4µM* and TDP1 cell noCPT 25.9µM*.
`Cc1ccc(-c2csc(NC(=O)CSc3nc(C)cc(=O)[nH]3)n2)cc1` gave HT1080-NT tox 1.8%[9.24 µM], TDP1 cell CPT 18.4µM*, IL1B secr inh 34.3, HT1080 IDH1KD tx 9.2% and TDP1 cell noCPT 18.4µM*.
`COC(=O)c1cc(NC2c3ccccc3C(=O)N2Cc2ccco2)cc(C(=O)OC)c1` (configuration not stated) gave uPA surface inh 4.0%, HT1080-NT tox 15.1%, TDP1 cell CPT -7.0%, IL1B secr inh 3.7, HT1080 IDH1KD tx 3.0% and TDP1 cell noCPT 2.1%.
C/C=C/c1ccc2oc(-c3ccc(O)cc3)c(C)c2c1 was read as TDP1 cell CPT 1.9%[9.04 µM] and TDP1 cell noCPT -7.6%[9.04 µM].
`O=C(CN1CCN(Cc2ccc3c(c2)OCO3)CC1)NCC(F)(F)F` gave uPA surface inh 4.0%, HT1080-NT tox 10.6%, TDP1 cell CPT -1.5%, IL1B secr inh 5.4, HT1080 IDH1KD tx 8.0% and TDP1 cell noCPT -2.8%.
Screening COc1ccc(-n2c(/C=C/c3ccccc3F)nc3cc(OC)c(OC)cc3c2=O)cc1Cl returned TDP1 cell CPT 14.6µM* and TDP1 cell noCPT 18.4µM*.

Screening data (PubChem)
